# Source: PubChem BioAssay
# SARS PLP yeast: qHTS of Yeast-based Assay for SARS-CoV PLP; hit rate 0.19% among 330,000; S. cerevisiae expressing SARS-CoV PLpro, growth rescue; Potency, µM (top dose mostly 32.9 µM), for inactives: top-dose activity, positive = growth rescue, hits mostly activators; calls by dose curve; also: 0% is about no effect; nearly all actives have a fitted effect of over 55% in size
# NS1 function inh: qHTS Assay for Inhibitors of Influenza NS1 Protein Function | Potency, µM (top dose mostly 46.1 µM), inactives show top-dose activity, positive = more growth | hit rate 0.4% among 270,000 | AID 2326, 2010; calls by dose curve; also: actives are rising curves; nearly all actives have a fitted effect of over 50% in size
#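 A cell-based growth assay was used: compounds that relieve NS1-induced slow growth of budding yeast raise OD600. Assay medium was yeast nitrogen base with ammonium sulphate and -URA supplement, pH 6.0, with 2% galactose.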
# AMA1 RON2 block: qHTS for Inhibitors of AMA1-RON; Towards Development of Antimalarial Drug Lead: Primary Screen | Plasmodium falciparum AMA1 (3D7) - RON2 peptide interaction | AlphaScreen AMA1-biotinylated RON2 peptide binding | Potency, µM (highest dose often 58.2 µM), inactives show top-dose activity change, negative = inhibition, usual class: inhibitors | hit rate 0.2% among 360,000;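 also: 0% = vehicle wells and -100% = peptide control; nearly all actives have a fitted effect of over 45% in size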
#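 AMA1 (3D7) with his tag at 25 nM final met compounds first, then biotinylated RON2 peptide at 25 nM; detection used donor plus acceptor beads, 10 µg/mL apiece, read by AlphaScreen after 30 min at room temperature.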
# Pf growth 48h: Primary qHTS for delayed death inhibitors of the malarial parasite plastid, 48 hour incubation. P. falciparum luciferase growth in erythrocytes, 48 h. Potency, µM (doses to about 28.7 µM), for the others: at the top dose activity change, negative = inhibition, actives largely listed as inhibitors. hit rate 5.9% among 310,000. AID 504832, 2011; also: % is scaled to controls: 0 for no effect and ±100 for the full control effect
#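 Firefly luciferase activity from engineered P. falciparum reports growth; inhibitors lower the luminescent signal. Cultures contained 2% hematocrit erythrocytes at 0.1% final parasitemia.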
# Pf growth 96h: Primary qHTS for delayed death inhibitors of the malarial parasite plastid, 96 hour incubation. AID 504834, 2011. Potency, µM (series often up to 28.7 µM), for the others: top-dose activity change, negative = inhibition, most hits filed as inhibitors. P. falciparum luciferase reporter growth, 96 h. hit rate 6.9% among 320,000; also: % is scaled to controls: 0 for no effect and ±100 for the full control effect
#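 Two-generation exposure (96 h) targets delayed-death phenotype. Reporter parasites carrying integrated firefly luciferase, in red cells at 2% hematocrit and 0.05% parasitemia final, kept at 37 C, 5% CO2; luminescence loss indicates inhibition.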
# HCV inh: qHTS Assay for Inhibitors of Hepatitis C Virus (HCV); Huh7.5.1 HCVcc-Cre infection, luciferase reporter, 44 h; Potency, µM (doses to about 41.8 µM), inactives show at the highest dose activity change, negative = inhibition, most hits filed as inhibitors; hit rate 3.4% among 340,000; also: % is scaled to controls: 0 for no effect and ±100 for the full control effect
#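 Antiviral activity was scored by luciferase reporter output from cells infected with HCVcc-Cre (~0.5 moi) in presence of compound, 44 h infection period, cells seeded 1,000/well 4 h prior.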
# Active calls of the source: *; ? = inconclusive; nt = no result given; [ ] = remark or other dose. In the library only some 12% were active in any assay of this set; here they are far more common. Unless noted, calls follow the shape of the dose curve; as a rule, active = well fitted curve in the direction sought with a large enough effect; inconclusive = small, poorly fitted or top-dose-only effect, or another doubt; inactive = no such curve, though single readings can be large; an effect the other way counts as inactive or inconclusive. Potency is read from the fitted curve at half-maximal effect.
SMILES,SARS PLP yeast,NS1 function inh,AMA1 RON2 block,Pf growth 48h,Pf growth 96h,HCV inh
CC(C)(C)NS(=O)(=O)c1ccc(CCC(=O)Nc2ccc3c(c2)OCCO3)cc1,-11%,3%,10%,?,-53%,-6%
c1ccc(-c2nc(-n3ccnc3)nc(-n3ccnc3)n2)cc1,-9%,-78%,-17%,8.3µM*,2.3µM*,?
CCN(CC)S(=O)(=O)c1cccc(NC(=O)COC(=O)c2[nH]c(C)c(C(C)=O)c2C)c1,nt,nt,-4%,nt,nt,nt
CCCCC1=CC2=C(c3ccco3)C(=O)C(C)(OC(=O)c3ccc(OC)cc3)C(=O)C2=CN1CCCN(CC)CC (stereo not given),1%,10%,-8%,?,15µM*,3%
Cc1ccc2sc(N(CCCN(C)C)C(=O)c3ccc(S(=O)(=O)N(C)C4CCCCC4)cc3)nc2c1C,-4%,nt,?,10µM*,12µM*,?
O=S(=O)(c1ccc(SCc2ccc(Cl)cc2)nc1)N1CCCC1,5%,nt,42%,12µM*,?,?
COc1cc(NC(=O)c2cc3ccccc3cc2O)c(OC)cc1Cl,-2%,-43%,-1%,2.1µM*,1.3µM*,10µM*
Cc1ccc(NC(=O)COC(=O)C2(C)CC2(Cl)Cl)cc1S(=O)(=O)N1CCOCC1 (stereo not given),-1%,nt,-5%,?,?,-1%
O=C(Nc1cccc(F)c1)N1CC=C(n2c(=O)[nH]c3ccccc32)CC1,-6%,-13%,4%,10µM*,32%,?
COc1ccc(Cn2c(N)c(C#N)c3nc4ccccc4nc32)cc1,-1%,2%,13%,4.7µM*,?,-5%
COc1ccccc1N1CCN(Cc2cc(=O)c(OCC(=O)Nc3ccccc3)co2)CC1,7%,nt,5%,9.3µM*,-6%,?
COC(=O)C1(CC2CC(c3ccc(Cl)cc3)=NO2)CCN(C(=O)OC(C)(C)C)CC1 (stereo not given),6%,nt,16%,?,?,-4%
COc1cccc(-c2cc(C(=O)Nc3ccc(OC)c(OC)c3)no2)c1,4%,-16%,-6%,32%,0%,-16%
O=C(CN1C(=O)NC2(CCCCCC2)C1=O)c1ccc(OC(F)F)cc1OC(F)F,3%,nt,2%,?,?,?
Oc1ccccc1CC=NC1CCCCC1,nt,nt,?,nt,nt,17%
COc1ccc(C2/C(=C(/O)c3ccc(F)cc3)C(=O)C(=O)N2CCCN2CCOCC2)cc1OC (stereo not given),-5%,11%,-2%,52%,?,8%
c1ccc(-c2nnnn2-c2ccccn2)cc1,nt,nt,-2%,nt,nt,-1%
O=C(Cn1nc(CNc2ccc(Cl)cc2)[n+]2c1CCCCC2)c1ccc(Br)cc1,-28%,11%,-17%,0.93µM*,?,41%
CCOC(=O)C(C)(C)N(Cc1ccccc1C)S(=O)(=O)c1ccc(Cl)c([N+](=O)[O-])c1,-22%,11%,-5%[11.6 µM],?,2.6µM*,?
CCN(CC)C(=O)C(=O)Nc1ccc(F)c(Cl)c1,-1%,0%,-14%,54%,-16%,5%
COC(=O)c1ccc(NC(=O)Cn2nnc3ccccc32)cc1,?,0%,0%,96%,5.2µM*,1%
Cc1csc(NC(=O)c2cccc(S(=O)(=O)N3CCCCC3)c2)n1,-1%,0%,-4%,?,?,-1%
Cn1c(Cl)cnc1C(O)c1ccccc1 (stereo not given),-1%,-3%,9%,8%,6.6µM*,3%
COc1ccc(C(=O)c2c(C)c3cc(C)ccc3n2CC(O)CN2CCOCC2)cc1 (stereo not given),10%,-42%,0%,?,12µM*,-18%
C/C=C/c1cnc2c(c1)C(=O)N([C@H](C)CO)C[C@H](C)[C@@H](CN(C)C(=O)CN1CCOCC1)O2,nt,nt,8%,nt,nt,nt
SMILES,SARS PLP yeast,NS1 function inh,AMA1 RON2 block,Pf growth 48h,Pf growth 96h,HCV inh
Cc1c(Br)c([N+](=O)[O-])nn1CCCC(=O)NC(C)c1ccccc1 (stereo not given),-1%,nt,-23%,2%,?,-3%
NCCNc1ccc(C(=O)N2c3ccccc3Sc3ccccc32)cc1[N+](=O)[O-],2%,?,-27%,?,81%,11µM*
Cc1ccc(-c2c(NCCc3ccccc3)c(=O)c2=O)cc1,1%,-3%,0%,?,-4%,24%
CCn1c(CSc2ncccn2)nnc1SCC(=O)N1CCc2ccccc21,5%,-5%,2%,?,4.7µM*,-13%
Cc1sc2ncnc(N3CCC(C(=O)Nc4ccc(OC(F)F)c(Cl)c4)CC3)c2c1C,-15%,nt,5%,nt,nt,20µM*
CC(=O)Nc1nc(-c2ccc3ccccc3c2)cs1,-1%,-2%,1%,336%,438%,-28%
C/C(=N/NS(=O)(=O)c1ccc(Br)cc1)c1cccc(NC(=O)C2CC2)c1,nt,nt,-9%,nt,nt,nt
CC(C)Oc1ccc(CNS(=O)(=O)c2csc(C(N)=O)c2)cc1,3%,3%,11%,6.6µM*,1%,?
O=C(N/C(=C\c1cccc([N+](=O)[O-])c1)C(=O)N(CCO)CCO)c1ccco1,0%,0%,-9%,4%,-11%,2%
CC1CN(S(=O)(=O)c2cccc(C(=O)Nc3ccccc3N3CCCCC3)c2)CC(C)O1 (stereo not given),-3%,nt,-15%,12µM*,?,?
O=C(CCN1C(=O)C2CC=CCC2C1=O)Nc1ccc(S(=O)(=O)N2CCCCC2)cc1 (stereo not given),4%,nt,-8%,?,-3%,0%
CC(C)c1ccc(S(=O)(=O)/N=C2\C=C(NS(=O)(=O)c3ccccc3)C(=O)c3ccccc32)cc1,-10%,6%,?,-30%,4%,-13%
Cc1cc(-n2c(C)cc(C(=O)COc3ccc(Cl)cc3C(N)=O)c2C)no1,-4%,nt,7%,nt,nt,?
O=C(COC(=O)c1ccccc1O)Nc1ccc(OC(F)F)cc1,-3%,-5%,-9%,40%,9.3µM*,-6%
O=[N+]([O-])c1ccccc1/C=C\C=N\N1CCN(c2ccccc2)CC1,-2%,nt,?,-19%,?,?
CC(C)CCNC(=O)c1onc(CSc2nc3ccccc3[nH]2)c1C(=O)NCCC(C)C,0%,20%,1%,?,2.3µM*,18%
CCC1=C(OC(=O)N(CC)CC)N2C(=O)OC(=NCC3CC3)[C@]2(Cc2ccccc2)[C@H]2C1=CC[C@H]1C(=O)N(c3ccccc3)C(=O)[C@H]12,1%,-13%,-14%,2.6µM*,2.9µM*,?
CCOC(=O)c1c(C)[nH]c(C)c1C(=O)CN1C(=O)NC2(CCCCCC2)C1=O,-10%,nt,-8%,6.6µM*,?,6%
CCc1ccc(NC(=O)C2(c3ccccc3)CC2(Cl)Cl)cc1 (stereo not given),-27%,-120%,8%,?,3.3µM*,?
CNC(=S)N(Cc1cccs1)Cc1cc2cc(OC)ccc2[nH]c1=O,11%,5%,-8%,?,7.4µM*,-5%
Cc1cccc(C)c1NC(=O)C1CCN(S(C)(=O)=O)CC1,-1%,17%,26%,6%,?,10%
